Here are results for 75 compounds from PubChem BioAssay AID488969 (Vanderbilt High Throughput Screening Facility, 2010).

The structures appear in SMILES notation. Whole data set: some 110,000 compounds, median “z-score” near -0.1, cut for the highest 2% near 2. Shown is part of a subset that was picked to be rich in the highest values. Calls of active or inactive are those of the source.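 How the source made its calls: active means z-score in the third read window above 3 or below -3; inactive means the rest.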

Metabotropic glutamate receptor 8 (Rattus norvegicus), sequence (P70579 whole entry, looked up): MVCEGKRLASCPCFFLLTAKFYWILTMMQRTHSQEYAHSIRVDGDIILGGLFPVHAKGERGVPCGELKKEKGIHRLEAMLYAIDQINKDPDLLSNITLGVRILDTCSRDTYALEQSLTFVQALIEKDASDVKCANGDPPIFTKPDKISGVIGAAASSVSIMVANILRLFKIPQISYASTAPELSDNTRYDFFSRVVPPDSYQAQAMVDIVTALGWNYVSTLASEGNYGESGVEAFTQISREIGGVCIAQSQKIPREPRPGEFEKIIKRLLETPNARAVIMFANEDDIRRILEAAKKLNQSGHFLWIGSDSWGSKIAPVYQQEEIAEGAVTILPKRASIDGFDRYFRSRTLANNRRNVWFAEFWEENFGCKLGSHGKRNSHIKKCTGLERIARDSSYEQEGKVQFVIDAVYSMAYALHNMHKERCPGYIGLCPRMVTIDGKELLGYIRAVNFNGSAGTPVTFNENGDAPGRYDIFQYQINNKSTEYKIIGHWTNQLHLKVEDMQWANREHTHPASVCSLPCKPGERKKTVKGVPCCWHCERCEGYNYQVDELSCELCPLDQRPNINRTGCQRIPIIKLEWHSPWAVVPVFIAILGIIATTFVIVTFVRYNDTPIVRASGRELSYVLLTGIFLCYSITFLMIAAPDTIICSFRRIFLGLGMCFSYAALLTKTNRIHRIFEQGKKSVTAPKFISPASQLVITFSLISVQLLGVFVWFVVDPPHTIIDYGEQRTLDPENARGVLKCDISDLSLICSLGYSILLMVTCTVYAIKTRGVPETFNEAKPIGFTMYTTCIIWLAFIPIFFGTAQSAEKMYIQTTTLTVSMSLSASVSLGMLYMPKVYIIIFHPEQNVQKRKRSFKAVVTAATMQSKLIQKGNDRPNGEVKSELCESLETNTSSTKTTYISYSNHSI

The test has as its target Metabotropic glutamate receptor 8 (Rattus norvegicus) (UniProt P70579). The test can be described thus: rat mGluR8 modulators via GIRK flux, primary screen, cell-based, thallium flux, HTS (AID 488969). As to conditions: HEK293 rat mGluR8, GIRK (G protein-gated inwardly rectifying potassium channel) thallium flux, FluoZin2; at 10 µM; stronger effect = higher value; submaximal glutamate (EC20) added with thallium.
`COc1ccccc1/C=N/NC(=O)CC(=O)NCc1cccnc1` had a z-score of -0.2. `Cc1nn(C(C)C(=O)N2CCCCC2)c(=O)c2c1sc1ccccc12` (stereo not given): the z-score amounted to -0.115. The result for `Cc1ccc(C)c(NC(=O)CS(=O)(=O)c2cn(C)c3ccccc23)c1` reads 0.61; that for `COc1ccc(-c2cc(-n3c(C(F)(F)F)nc4ccccc43)n(CCC#N)n2)cc1`, -0.215; that for `Cc1cc(NC(=O)COc2ccccc2)n(-c2ccccc2)n1`, -0.119. In turn, `C=CCNC(=O)C1CC(=O)N(c2ccc(OCC(=O)Nc3ccc(OC)cc3)cc2)C1` (stereo not given) had a z-score of -0.466. `CCOc1ccc2cc(S(=O)(=O)n3ccnc3C)ccc2c1` gave a z-score of 0.917. As to `CCn1c(SCC(=O)Nc2nnc(C)s2)nnc1-c1ccco1`, the z-score was -0.0211. Then `O=C(c1sc2ccccc2c1Cl)N(Cc1ccccc1)C1CCS(=O)(=O)C1` (stereo not given), with 1.16; and `Clc1ccc(-c2nnc(NC3=NCCCCC3)o2)cc1`, with 0.0658; and `O=C(COc1ccc(Cl)cc1Cl)Nc1nc2n(n1)C(c1ccccc1)CC(=O)N2` (stereo not given), with -0.56. Then `Cc1nnn(C23CC4CC(CC(C4)C2)C3)n1`, with -0.708. Then `Cc1[nH]n2c(=O)cc(-c3ccc([N+](=O)[O-])cc3)nc2c1-c1ccccc1`, with -1.93; and `S=C(Nc1ccccc1)Nc1ccc(Cl)cc1Cl`, with 1.43; and `CO/N=C/c1ccc(Sc2ccc(C)cc2)c([N+](=O)[O-])c1`, with -0.349. `O=C(CCl)Nc1ccccc1Sc1ccccc1`: the z-score was -0.216.

`CC(C)(C)/C(O)=C/c1nc2ccccc2[nH]c1=O` had a z-score of -0.317. Then `CCC1(C)Cc2c(sc3c2c(=O)n(C)c2nnc(SCc4ccc5c(c4)OCO5)n32)CO1` (stereo not given), with 3.12 (active).

Turning to `COc1cc(C(=O)N(Cc2ccco2)Cc2cc3ccccc3[nH]c2=O)cc(OC)c1OC`, the z-score turned out to be -0.671. The compound `Cc1cc(C)cc(NS(=O)(=O)c2ccc(NC(=S)NC(=O)c3cccs3)cc2)c1` returned a z-score of 0.901. Then `Cc1c(NC(=O)CSc2ncn[nH]2)c(=O)n(-c2ccccc2)n1C`, with 0.565; and `CCCNC(=O)COC(=O)c1cc(SC)ccc1Cl`, with 0.561.

The compound `CCC(C)NC(=O)Cn1c(COc2ccc(Cl)cc2Cl)nc2ccccc21` (stereo not given) registered a z-score of -2.32. For `Cc1cccc(-n2nc3c([n+]2[O-])CCc2nonc2-3)c1C`, the z-score was determined as -0.912. The result for `COc1cc(OC)c(C2C(C(=O)N3CCOCC3)=C(C)NC3=C2C(=O)CC(C)(C)C3)cc1OC` (stereo not given) reads -0.103; that for `CCN=c1scc(C)n1/N=C/c1ccc(O)c(O)c1O`, -0.528. `CCCN(CCC)S(=O)(=O)c1ccc(C(=O)Nc2nnc(CSC)o2)cc1` came in with a z-score of 0.35. The result for `Cc1[nH]c2ccccc2c1C(=O)COC(=O)C1CC(=O)N(Cc2ccccc2)C1` (stereo not given) reads -0.363; that for `O=C(COc1cccc(Br)c1)NN=C1c2ccccc2-c2ccccc21`, 0.184.

Take `Cc1ccccc1N=Nc1ccc(O)c2ncccc12`: the z-score is 4.67 (active). Then `N#CCSc1nc(Nc2ccc3c(c2)OCO3)c2ccccc2n1`, with -0.556; and `CC(C)C(=O)Nc1ccccc1C(=O)OCC(=O)c1ccc2c(c1)OCCO2`, with -0.424.

`CCOC(=O)c1c(CN2CCN(CCO)CC2)n(C)c2cc(Br)c(OC)cc12`: the z-score is 0.864.

Regarding `CN1CCN(C(=S)NC(=O)/C=C/c2cccc3ccccc23)CC1`, the z-score amounted to 2.03. The result for `CCOCCN1CCN(c2c(CC)c(C)nc3cc(-c4cc(OC)cc(OC)c4)nn23)CC1` reads -0.938; that for `CC1CCCCN1c1nnc(NC(=O)c2cc(-c3ccc(Br)cc3)on2)s1` (stereo not given), -0.71. The result for `CN1CCC(=NNC(=O)C(=O)NC2CCCC2)CC1` reads -0.0552; that for `CCOC(=O)N1CCN(C(=O)c2cc3cc(Br)ccc3oc2=O)CC1`, -0.271.

In the case of `O=C(COc1ccc(CO)cc1Cl)Nc1ccc(F)cc1`, the z-score was 0.647. The result for `CC(=O)Nc1ccc(C(=O)NNC(=O)CCc2ccccc2)cc1` reads -0.185; that for `Cc1cc(NS(=O)(=O)c2ccc(NC(=O)c3cc(-c4ccccc4Cl)nc4ccccc34)cc2)no1`, -1.51. The result for `COc1ccc(N(C(=O)Cn2nnc(-c3ccc(Cl)cc3)n2)C(C(=O)NCC2CCCO2)c2ccc(C)cc2)cc1` (stereo not given) reads -0.126. Then `O=C(NC(NNc1ccc([N+](=O)[O-])cc1)(C(F)(F)F)C(F)(F)F)c1ccccc1Cl`, with -0.392; and `CS(=O)(=O)N1CCN(c2ccccc2NC(=O)c2cccc3ccccc23)CC1`, with -0.227. Regarding `COc1ccccc1CC(=O)Nc1ccc(-c2noc(COc3ccc(Cl)c(C)c3)n2)cc1`, the z-score is -0.166. The result for `COc1ccc(CSc2nc(C)cc(=O)[nH]2)cc1Br` reads -1.02; that for `COc1ccc(Oc2nc(C(F)(F)F)nc3ccccc23)cc1`, -0.576; that for `COc1cc(O)c(C(C)=O)cc1OC`, 0.68. Then `CCOC(=O)Cc1csc(NC(=S)NC(=O)c2ccccc2C)n1`, with 9.08 (active); and `CCCCN(C)C1=CC2=CC(=C(C#N)C#N)CCC2CC1` (stereo not given), with 5.11 (active). Then `O=C(COC(=O)c1ccc(-c2nnc(-c3ccccc3)o2)cc1)c1ccccc1`, with -0.145; and `CC(C)NC(=S)N/N=C/C1=CCC2CC1C2(C)C` (stereo not given), with -0.69. `CC(=O)c1ccc(N2CCN(C(=O)c3ccco3)CC2)c(F)c1` had a z-score of -0.0315. Then `CCCCNC(=O)CCCCCNS(=O)(=O)c1ccc(OC)cc1`, with 1.14; and `C/C(CC(=O)Nc1cccc2c1CCCC2)=N\NC(=O)c1ccccc1N`, with 2.22. Then `COc1ccc(OCc2nc(N)nc(Nc3ccccc3)n2)cc1`, with 5.72 (active). In the case of `COCCN(C(=O)Cc1cccs1)C(C(=O)NCc1ccc(OC)cc1)c1ccccc1` (stereo not given), the z-score was 3.95 (active).

Consider `Oc1cccc(/C=N/Nc2cc(N3CCOCC3)nc(N3CCOCC3)n2)c1`, for which the z-score was -0.242. The result for `O=C(NC(=S)N1CCN(Cc2ccc3c(c2)OCO3)CC1)c1cccc(Br)c1` reads 9.35 (active). For the compound `S=c1[nH]nc(CSc2nc3ccccc3s2)n1C1CCCCC1`, the z-score is 14.9 (active). Compound `O=c1[nH]cnc2c1nc(SCc1ccccc1)n2C1OC(CO)C(O)C1O` (stereo not given) showed a z-score of 1.45. Then `CCOC(=O)c1c(NC(=O)CNCCOC)sc2c1CCCC2`, with -1.06; and `CCC1(C)Cc2c(sc3c2c(=O)n(-c2ccccc2)c(=O)n3C)CO1` (stereo not given), with -0.673. Then `CCOc1ccc2nc(N3C(=O)/C(=C/c4ccc(Cl)cc4)NC3=S)sc2c1`, with 1.05; and `CCN1CCN(Cc2ccccc2NC(=O)Nc2ccc(C)cc2)CC1`, with 0.088.

For `CS(=O)(=O)N(CC(=O)NCc1ccco1)c1ccc(Cl)c(C(F)(F)F)c1`, the z-score is 4.31 (active). In the case of `CCC(C)c1ccc(NC(=S)Nc2ccc(OC)c(OC)c2)cc1` (stereo not given), the z-score is 5.09 (active).

`CCOC(=O)c1c(-c2ccc(C)cc2)csc1NC(=S)NC(=O)c1ccccc1` returned a z-score of 0.153.

Consider `COc1cc2c(cc1NCc1ccccn1)oc1ccccc12`, for which the z-score was -0.0883.

Consider `CN1CCN(CC(=O)N2c3ccccc3C(C)(c3ccccc3)CC2(C)C)CC1` (stereo not given), for which the z-score was 3.59 (active). The result for `Cc1ccc(Cl)cc1NC(=O)CC(O)(C(F)(F)F)C(F)(F)F` reads -2.38; that for `C=CCSc1nnc(Cc2cc(=O)[nH]c(=O)[nH]2)n1-c1cc(C)ccc1C`, -0.111; that for `COc1cccc(C(=O)NCc2cn3ccsc3n2)c1`, 15.2 (active). The result for `CN1C2C=C3C(C#N)=C(N)C(C#N)(C#N)C(c4ccc(Br)cc4)C3C1CC2` (stereo not given) reads 0.361; that for `CC1(C)CC(=O)C2=C(C1)OC1=C(C(=O)CC(C)(C)C1)C2(C)C`, -0.182.
